Legend:
Conditions in all cases: concentration: 1 μM,replicates: in singlicate; n = 1
[1] = test system: T1, RSK4(Kin.Dom.1-N-terminal)
T1 construct: gene RPS6KA6

[2] = test system: T2, RSK4(Kin.Dom.2-C-terminal)
T2 construct: gene RPS6KA6

S6K1 = test system: S6K1
SBK1 = test system: SBK1
SGK2 = test system: SGK2
SGK3 = test system: SGK3
SGK = test system: SGK
SIK2 = test system: SIK2
SIK = test system: SIK
SLK = test system: SLK
SNARK = test system: T3, SNARK
T3 construct: gene NUAK2

SNRK = test system: SNRK
SRC = test system: SRC
SRMS = test system: SRMS
SRPK1 = test system: SRPK1
SRPK2 = test system: SRPK2
SRPK3 = test system: SRPK3
STK16 = test system: STK16
STK33 = test system: STK33
STK35 = test system: STK35
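Further: KINOMEscan kinase panel screen.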

| Structure (SMILES) | %Inh [1] [%] | %Inh [2] [%] | %Inh (S6K1) [%] | %Inh (SBK1) [%] | %Inh (SGK2) [%] | %Inh (SGK3) [%] | %Inh (SGK) [%] | %Inh (SIK2) [%] | %Inh (SIK) [%] | %Inh (SLK) [%] | %Inh (SNARK) [%] | %Inh (SNRK) [%] | %Inh (SRC) [%] | %Inh (SRMS) [%] | %Inh (SRPK1) [%] | %Inh (SRPK2) [%] | %Inh (SRPK3) [%] | %Inh (STK16) [%] | %Inh (STK33) [%] | %Inh (STK35) [%] |
| --- | --- | --- | --- | --- | --- | --- | --- | --- | --- | --- | --- | --- | --- | --- | --- | --- | --- | --- | --- | --- |
| COc1cccc(OC)c1C(=O)Nc1cccc(-c2nn3ccccc3c2-c2ccnc(Nc3cccc(F)c3)n2)c1 [GSK361065] | 0 | 12 | 0 | 0 | 26 | 65 | 18 | 0 | 25 | 41 | 91.2 | 0 | 21 | 0 | 28 | 0 | 4 | 29 | 26 | 0 |
| COC(=O)c1cccc(NC(=O)NC2CCN(c3ccnc(Nc4cc(OC)c(OC)c(OC)c4)n3)C2)c1 (centres unmarked) [GSK1379767] | 0 | 16 | 0 | 6 | 0 | 2 | 0 | 5 | 0 | 28 | 21 | 0 | 19 | 0 | 35 | 45 | 4 | 61 | 0 | 0 |
| C[C@@H](Oc1cc(-n2cnc3ccc(-c4ccncc4)cc32)sc1C(N)=O)c1ccccc1Cl [GSK483724] | 12 | 0 | 0 | 6 | 14 | 0 | 7 | 0 | 11 | 95.5 | 51 | 0 | 5 | 0 | 73 | 0 | 25 | 80 | 19 | 0 |
| Cl.Cl.NC[C@H](CC1CCCCC1)NC(=O)c1ccc(-c2ccnc3[nH]ccc23)s1 [GSK1581428] | 84 | 12 | 93 | 88 | 79 | 92.9 | 80 | 16 | 11 | 75 | 98.3 | 0 | 17 | 0 | 85 | 12 | 91.6 | 54 | 98.4 | 63 |
| O=C(Nc1n[nH]c2cc(-c3ccco3)ccc12)C1CC1 [SB-737447] | 26 | 10 | 4 | 23 | 30 | 34 | 47 | 0 | 0 | 13 | 11 | 9 | 0 | 3 | 62 | 0 | 66 | 49 | 0 | 0 |
| CN1CCN(CCCNc2nccc(-c3c(-c4ccc(F)cc4)nn4cc(C(N)=O)ccc34)n2)CC1 [GW622475] | 0 | 91.6 | 8 | 23 | 0 | 8 | 0 | 9 | 7 | 63 | 14 | 0 | 19 | 0 | 43 | 0 | 1 | 25 | 26 | 0 |
| CNC(=O)c1ccccc1Nc1nc(Nc2cccc(CS(C)(=O)=O)c2)ncc1C.O=CO [GSK1520489] | 99.6 | 49 | 85 | 90 | 14 | 42 | 71 | 95 | 99.6 | 99.9 | 99 | 0 | 100 | 95.1 | 95.4 | 24 | 75 | 99.3 | 93.2 | 34 |
| N#Cc1cccc(C(=O)NC2CCN(c3ccnc(Nc4ccc(F)cc4)n3)C2)c1 (centres unmarked) [GSK1379708] | 0 | 0 | 1 | 2 | 5 | 0 | 0 | 0 | 7 | 16 | 0 | 0 | 5 | 0 | 40 | 0 | 0 | 12 | 0 | 0 |
| CCn1c(-c2nonc2N)nc2cncc(Br)c21 [SB-738004] | 64 | 29 | 45 | 8 | 0 | 66 | 45 | 7 | 15 | 0 | 31 | 0 | 0 | 0 | 0 | 36 | 0 | 27 | 13 | 0 |
| COc1cccc(CNC(=O)NC2CCN(c3ccnc(Nc4cc(OC)c(OC)c(OC)c4)n3)C2)c1 (centres unmarked) [GSK1379765] | 7 | 3 | 14 | 19 | 4 | 2 | 0 | 0 | 0 | 30 | 45 | 0 | 24 | 0 | 39 | 0 | 73 | 64 | 0 | 8 |
